These results are taken from PubChem BioAssay (EPA / NIEHS).

Structures are written as SMILES. Active and inactive are the calls of the source. How the source made its calls: active means hit-call score of the fitted dose curve at least 0.9, where 1 is the maximum; inactive means score below 0.9.

This assay in a line: ATG_TCF_b_cat_CIS: Attagene CIS-FACTORIAL HepG2 Assay for human T-Cell-Factor with beta-catenin (TCF/b-cat) (AID 2282965). To be noted: HepG2 TCF/beta-catenin cis-reporter transcription, actives raise or lower the signal. Here is the method:
ATG_CIS is a cell-based, multiplexed-readout assay that uses HepG2, a human liver cell line, with measurements taken at 24 hours after chemical dosing in a 24-well plate.ATG_TCF_b_cat_CIS is one of 52 assay component(s) measured or calculated from the ATG_CIS assay. It is designed to make measurements of mRNA induction, a form of inducible reporter, as detected with fluorescence intensity signals by Reverse transcription polymerase chain reaction (RT-PCR) and Capillary electrophoresis technology.Data from the assay component ATG_TCF_b_cat_CIS was analyzed into 1 assay endpoint. This assay endpoint, ATG_TCF_b_cat_CIS, was analyzed with bidirectional fitting relative to DMSO as the negative control and baseline of activity. Using a type of inducible reporter, measures of mRNA for gain or loss-of-signal activity can be used to understand the reporter gene at the transcription factor-level as they relate to the gene TCF7 and TCF7L2 and LEF1 and TCF7L1. Furthermore, this assay endpoint can be referred to as a primary readout, because this assay has produced multiple assay endpoints where this one serves a reporter gene function. To generalize the intended target to other relatable targets, this assay endpoint is annotated to the dna binding intended target family, where the subfamily is HMG box protein.
Human liver HepG2 cells are transiently transfected with multiple reporter transcription units (MRTUs) in 6-well plates using FuGene 6 reagent (Roche; 3 ml FuGene/1 mg DNA). The MRTU constructs are regulated by a cis-regulating element (promoter). […] A major difference between the CIS and TRANS system is that in CIS activities of endogenous TFs are measured, whereas the TRANS assay evaluates changes in activities of exogenous, chimeric NR-Gal4 proteins. […] At the end of 24 hour incubation, total RNA was isolated using TriZol reagent (Invitrogen). The isolated RNA is then reverse-transcribed using oligo(dT) primer and Mo-MLV reverse transcriptase (Invitrogen) with DNAse I (Ambion) treatment for 30 min. The one-tenth of the produced cDNA was amplified by PCR using Taq DNA polymerase (Invitrogen) and two reporter sequence-specific primers. The PCR products were fluorescently labeled by primer extension with 6-arboxyfluorescein (6-FAM) 5'-labeled reporter sequence-specific primer (2 min at 95 C, 20 s at 68 C and 10 min at 72 C) and these products were digested with 5U of HpaI (New England Biolabs) for 2h at 37 C. The fragments were purified using Qiaquick PCR columns (Qiagen), analyzed on an ABI 3130xL genetic analyzer (Applied Biosystems) with peak positions identified by using a set of X-rhodamine (ROX)-labeled MapMarker1000 molecular weight standards (BioVentures). The raw capillary electrophoresis data was processed using Attagraph software (Attagene).
Broadly, the AC50 is the concentration giving half of the maximal activity seen. Regarding `CC(C)C(=O)C(C)C`, the AC50 is 61.5 µM (active). For `COC=O`, the outcome was inactive.

Turning to `Cc1ccc(N/N=c2\c(=O)cc/c(=N/Nc3ccc(S(=O)(=O)O)cc3)c2=O)c(C)c1`, the result was inactive. In the case of `C=C[C@](C)(O)CC[C@@H]1[C@@]2(C)CCCC(C)(C)[C@@H]2CC[C@@]1(C)O`, the result was inactive. Same read-out and setting: with `CC(C)=CCC/C(C)=C\C#N` the entry was “inactive”; with `CC(=O)CC(N)=O`, “inactive”. Consider `CCCCC(CC)COCC1CO1` (stereo not given), for which the compound was classed as inactive. Same read-out and setting: the same measure for `O=C(O)c1cc2ccccc2nc1C(=O)O`: “inactive”; for `Cc1ccc(C(C)c2ccc(C)c(C)c2)cc1C`: “inactive”. As to `Cc1cccc(N(C)C(=S)Oc2ccc3ccccc3c2)c1`, the result was inactive. In the case of `O=S(=O)(O)c1ccc2cc(O)c(S(=O)(=O)O)cc2c1`, the AC50 is 66.9 µM (active).

For the compound `O=CC1CC1`, the call was inactive. `N#CCc1ccc(Cl)cc1Cl`: the call was inactive. On the same count and under the same terms, the same measure for `CCCCCCCCCCCCCCCC(=O)OCC`: “inactive”. For the compound `CCCCCC/C=C/C=O`, the compound was classed as inactive. Turning to `C=C(C)C(=O)OCC(C)C`, the call was inactive.

For `CC1=CC[C@H]2C[C@@H]1C2(C)C`, the outcome was inactive. For `CCCCCCOC(=O)C(C)CC` (stereo not given), the compound was classed as inactive. Turning to `c1cc(C(c2ccc(OCC3CO3)cc2)C(c2ccc(OCC3CO3)cc2)c2ccc(OCC3CO3)cc2)ccc1OCC1CO1` (stereo not given), the AC50 is 36.8 µM (active). Consider `FC(F)=C(F)OC(F)(F)C(F)(F)C(F)(F)F`, for which the compound was called inactive. In the case of `CCCCCCCCCCCCCCCC[n+]1ccccc1`, the call was inactive. The same measure, in the same setting: the same measure for `c1ccc2c(c1)ccc1cc3c(ccc4ccccc43)cc12`: “inactive”; for `O=c1c2ccccc2nnn1CCl`: “inactive”; for `COC(=O)c1cc(Cl)ccc1[N+](=O)[O-]`: “inactive”. In the case of `COC(=O)/C=C\C(=O)O`, the compound was classed as inactive. Still for that read-out and setting: with `Cc1c(C)c([N+](=O)[O-])c(C(C)(C)C)c([N+](=O)[O-])c1C` the entry was “inactive”. Consider `CCN(CC#N)c1cccc(C)c1`, for which the result was inactive. Same read-out and setting: the same measure for `CCCCCCCCC(=O)OCC`: “inactive”; for `CC(C)(C)C(=O)CCc1ccc(Cl)cc1`: “inactive”; for `CCc1c(C(=O)O)c(=O)cnn1-c1ccc(Cl)cc1`: “inactive”. Turning to `NC(CO)(CO)CO`, the compound was called inactive. Still for that read-out and setting: the same measure for `CCc1ccc2c(c1)C(=O)c1ccccc1C2=O`: “inactive”; for `Nc1ccc(N=Nc2ccccc2)c(N)n1`: “inactive”.

Consider `O=P(O)(O)Oc1ccccc1`, for which the compound was classed as inactive.

For `Cc1cc(C)c(C)c(C)c1`, the outcome was inactive. `NC(=O)NNC(N)=O`: the compound was classed as inactive.

For the compound `C[Si](C)O[Si](C)(C)O[Si](C)(C)O[Si](C)C`, the compound was classed as inactive.

As to `COc1cc(NC(=O)CC(C)=O)c(OC)cc1Cl`, the compound was called inactive.

For `CC1(C)S[C@@H]2[C@H](NC(=O)COc3ccccc3)C(=O)N2[C@H]1C(=O)O`, the compound was classed as inactive. Still for that read-out and setting: the same measure for `OC1CCCC1`: “inactive”.
